KB-V1 cytotox: KB-V1 MDR subline cytotoxicity | Potency, µM (doses to about 46.1 µM), usual class: cytotoxic | KB-V1 MDR cells viability, CellTiter-Glo, 72 h | AID 1347076 | 400,000 compounds, 3.4% hits; note: nearly all actives have a fitted effect of over 60% in size
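In this primary screen, KB-V1 cells overexpressing P-gp are incubated with library compounds (lowest to highest concentration) for 72 h at 37 degrees C before a luminescent ATP viability read.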
SW480 rerep: induces DNA re-replication in SW480 colon adenocarcinoma cells; SW480 DNA re-replication, Hoechst DNA content imaging, 48 h; Potency, µM (titrated, usually from 46.1 µM), hits mostly activators; 340,000 compounds, 1.8% hits; AID 624297; note: nearly all actives have a fitted effect of over 55% in size
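250 cells/well; 23 nL cpd via pin tool; 48 hr, 37 C, 5% CO2; Hoechst 40 min; imager read of total nuclear intensity, ex 405/em 500-530 nm.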
HT1080NT lethal: kills 2HG-producing HT-1080-NT fibrosarcoma cells | HT-1080-NT fibrosarcoma viability, CellTiter-Glo ATP luminescence, 48 h | 360,000 compounds, 1.6% hits | Potency, µM (highest dose often 46.1 µM), actives largely listed as cytotoxic;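 note: NT is the 2HG producing partner of a matched IDH1 knockdown line; nearly all actives have a fitted effect of over 55% in size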
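750 cells/well, RPMI + 5% FBS; 2 h settle, compound pin-transfer, 48 h at 37 degrees C. CellTiter-Glo 10 min RT, luminescence. Normalized to DMSO and media-only wells.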
KB-3-1 tox: kills parental KB-3-1 adenocarcinoma cells; 400,000 compounds, 1.4% hits; AID 1347075; KB-3-1 viability, CellTiter-Glo ATP luminescence, 72 h; Potency, µM (titrated, usually from 46.1 µM), most hits filed as cytotoxic; note: nearly all actives have a fitted effect of over 60% in size
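72 h, 37 °C compound treatment of KB-3-1 parental cells; CellTiter-Glo added, 10 min, luminescence read. Data corrected against DMSO-only plates and normalized before curve fitting.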
HT1080 IDH1KD tx: kills HT-1080 cells with IDH1 knockdown; 360,000 compounds, 2% hits; HT-1080 IDH1 knockdown viability, ATP luminescence, 48 h; AID 686971; Potency, µM (titrated, usually from 46.1 µM), actives largely listed as cytotoxic
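IDH1KD HT-1080 cells, 750/well, RPMI + 5% FBS; compound pinned after 2 h settling; 48 h, 37 °C; CellTiter-Glo luminescence; % activity normalised to DMSO and no-cell wells; curves fitted, classed by r2 and efficacy.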
MCF10A rerep: induces DNA re-replication in MCF 10a normal breast cells | AID 624296 | Potency, µM (top dose mostly 46.1 µM), actives largely listed as activators | MCF 10A DNA re-replication, Hoechst nuclear intensity, 48 h | 350,000 compounds, 2.9% hits; note: nearly all actives have a fitted effect of over 50% in size
Large screens that a line does not name were inactive. Only some compounds are listed: those with a hit (about 7.9% of all), similar ones and a draw of the others. Calls come from the whole dose curve; as a rule, active = well fitted curve in the direction sought with a large enough effect; inconclusive = small, poorly fitted or top-dose-only effect, or another doubt; inactive = no such curve, though single readings can be large; an effect the other way counts as inactive or inconclusive.

Cc1ccc2[nH]c(=O)c(CN(CC3CCCO3)S(=O)(=O)c3c(C)ccc4nsnc34)cc2c1 (stereo unspecified)	KB-V1 cytotox 6.51µM, KB-3-1 tox inconclusive
CC(C)C[C@@H](COCc1ccc([N+](=O)[O-])cc1)N1CCN(C(=O)c2ccc(C(F)(F)F)cc2)CCC1=O	KB-V1 cytotox inconclusive, KB-3-1 tox inconclusive, HT1080 IDH1KD tx inconclusive (no result: SW480 rerep, MCF10A rerep)
O=C(Nc1ccc(Br)cc1)c1cccn1-c1ncc(C(F)(F)F)cc1Cl	HT1080NT lethal inconclusive, HT1080 IDH1KD tx 11µM, MCF10A rerep inconclusive
CCNC(=O)c1c(O)c2ccccc2[nH]c1=O	HT1080NT lethal inconclusive, MCF10A rerep 6.5µM
Cc1cc(C)cc(-n2c(C)cc(/C=N/NC(=O)c3ccncc3)c2C)c1	none
Cc1cc(C)c2c(=O)cc(C(=O)NCc3ccccc3)oc2c1	none
O=c1oc2ccccc2nc1/C=C(\O)c1ccccc1	none
COc1ccc(OC)c(S(=O)(=O)N2CCC(C(=O)Nc3cc(C)ccc3C)CC2)c1	KB-V1 cytotox inconclusive, SW480 rerep 4.6µM, MCF10A rerep inconclusive
Cc1ccc(-c2nnc(NCc3nc4ccccc4[nH]3)c3ccccc23)cc1S(=O)(=O)N1CCOCC1	none
Cc1ccc(CNC(=O)C2CCCN(S(=O)(=O)c3c(C)noc3/C=C/N(C)C)C2)cc1 (stereo unspecified)	MCF10A rerep 15µM
Cc1cc(C)n(-c2nnc(NC(C)(C)C)nn2)n1	MCF10A rerep inconclusive
CCCn1nc(NC(=O)c2ccco2)c2cc3ccccc3nc21	KB-V1 cytotox inconclusive, SW480 rerep 18µM, KB-3-1 tox inconclusive, MCF10A rerep 16µM
CCCCCCn1cc(C(=O)O)c(=O)c2cc(F)c(N3CCN(C(=O)OCC)CC3)cc21	KB-V1 cytotox 2.1µM
O=C(Nc1ccc(Br)cc1)C1CCN(C(=O)c2ccco2)CC1	KB-V1 cytotox 20.6µM
COc1ccc(-c2cnc3c(NC=O)cc(-c4ccc(C(=O)N5CCOCC5)cc4)cn23)cc1OC	KB-V1 cytotox inconclusive, HT1080NT lethal inconclusive, KB-3-1 tox inconclusive, HT1080 IDH1KD tx 21µM (no result: SW480 rerep, MCF10A rerep)
CN(C)CCNC(=O)c1cc2sc3ccccc3c2s1	HT1080NT lethal 21µM, HT1080 IDH1KD tx 23µM
CC(Oc1ccc(Cl)cc1)C(=O)N1CCN(C(=O)c2ccco2)CC1 (stereo unspecified)	KB-V1 cytotox 21µM
O=[N+]([O-])c1ccc(Sc2cc[n+]([O-])c3ccccc23)c([N+](=O)[O-])c1	KB-V1 cytotox inconclusive, SW480 rerep 0.82µM, HT1080NT lethal 16µM, HT1080 IDH1KD tx 18µM
COc1ccc(CCNC(c2ccc(F)cc2)c2nnc(-c3ccccc3Cl)o2)cc1OC (stereo unspecified)	KB-V1 cytotox inconclusive (no result: SW480 rerep, HT1080NT lethal, HT1080 IDH1KD tx, MCF10A rerep)
CN(C)/C=N/C1=C(C#N)C(c2cccs2)c2ccc3ccccc3c2O1 (stereo unspecified)	KB-V1 cytotox 5.8µM, SW480 rerep 5.2µM, HT1080NT lethal 7.3µM, KB-3-1 tox 2.6µM, HT1080 IDH1KD tx 7.3µM, MCF10A rerep inconclusive
CCC(C(=O)NCc1ccccc1)n1c(CSCCOc2ccccc2)nc2ccccc21 (stereo unspecified)	KB-V1 cytotox inconclusive (no result: SW480 rerep, MCF10A rerep)
COc1ccc(S(=O)(=O)NCC2CCCN(Cc3cccnc3)C2)cc1 (stereo unspecified)	MCF10A rerep 1.03µM
COc1ccc(C(=O)O/N=C(\N)Cc2ccc([N+](=O)[O-])cc2)c(OC)c1	KB-V1 cytotox inconclusive, HT1080NT lethal inconclusive, HT1080 IDH1KD tx 18.4µM
CCNC(=S)NNC(=O)c1cc(-c2cccnc2)nc2ccccc12	KB-V1 cytotox inconclusive
Cc1ccc(S(=O)(=O)N2CCOCC2)cc1C(=O)Nc1ccccc1C(=O)O	none (no result: SW480 rerep, HT1080NT lethal, HT1080 IDH1KD tx, MCF10A rerep)
COc1ccc(NC(=O)COC(=O)c2ccc(S(=O)(=O)N3CCCCC3)cc2)c(OC)c1	none (no result: SW480 rerep, MCF10A rerep)
CC(C)c1cc(-c2nc(-c3ccccc3)no2)n[nH]1	none (no result: SW480 rerep, HT1080NT lethal, HT1080 IDH1KD tx, MCF10A rerep)
Cc1cccc(NC(=O)CN2CCC(C(=O)c3ccc4c(c3)OCCO4)CC2)c1	KB-V1 cytotox 11.6µM, KB-3-1 tox inconclusive
COc1ccc(C(C)(O)c2nc(-c3csc4ccccc34)cs2)cc1 (stereo unspecified)	HT1080NT lethal inconclusive, KB-3-1 tox inconclusive, HT1080 IDH1KD tx 16µM (no result: SW480 rerep, MCF10A rerep)
O=C(Nc1ccc(N2CCCCCC2)cc1)c1ccccc1Cl	KB-V1 cytotox inconclusive, SW480 rerep 13µM, HT1080NT lethal 12µM, KB-3-1 tox inconclusive, HT1080 IDH1KD tx 8.2µM, MCF10A rerep 6.5µM
O=C(N/N=C/c1c(O)ccc2ccccc12)c1cccc(C(F)(F)F)c1	SW480 rerep inconclusive, HT1080NT lethal inconclusive, KB-3-1 tox inconclusive, HT1080 IDH1KD tx 2.3µM, MCF10A rerep 4.6µM
Cc1ccc(C2CC(c3ccccc3)=NN2c2ccccc2)o1 (stereo unspecified)	SW480 rerep 14.6µM, MCF10A rerep 18.4µM
NC(=S)N(c1ccccc1)c1ccccc1	none
COc1cc(/C=N/Nc2ccc(C(F)(F)F)cn2)cc(OC)c1O	SW480 rerep 11.6µM, HT1080NT lethal inconclusive, KB-3-1 tox inconclusive, HT1080 IDH1KD tx inconclusive
Cc1cc(C)n(-c2nc(Nc3ccccc3C(F)(F)F)nc(-n3nc(C)cc3C)n2)n1	KB-V1 cytotox 0.92µM, SW480 rerep inconclusive, HT1080NT lethal 9.2µM, HT1080 IDH1KD tx inconclusive, MCF10A rerep inconclusive
COc1ccccc1C(=O)NNC(=S)NC(=O)c1sc2ccccc2c1Cl	SW480 rerep inconclusive, HT1080 IDH1KD tx inconclusive, MCF10A rerep inconclusive
O=C(Nc1ccc(NC(=O)c2cccc([N+](=O)[O-])c2)cc1)c1cccc([N+](=O)[O-])c1	none
COc1ccnc(Oc2ccc(F)cc2)c1C(=O)N/C=N/OCc1ccc(F)cc1Cl	KB-V1 cytotox inconclusive, SW480 rerep inconclusive
CCOC(=O)c1ccc(NC(=O)COc2ccccc2CNCCc2ccccc2)cc1	HT1080NT lethal inconclusive, HT1080 IDH1KD tx inconclusive, MCF10A rerep 2.31µM
Cc1cccc(-n2c(CNC(=O)c3cccc(F)c3)nnc2SCC(=O)Nc2ccccc2F)c1	none (no result: SW480 rerep, HT1080NT lethal, HT1080 IDH1KD tx, MCF10A rerep)
Cc1oc2c(cc(NS(=O)(=O)c3cccs3)c3ccccc32)c1C(=O)OC(C)C	MCF10A rerep 13µM
O=C(Nc1nc2ccccc2s1)C1CCN(S(=O)(=O)c2cc([N+](=O)[O-])ccc2Cl)CC1	KB-V1 cytotox 13µM, SW480 rerep inconclusive, HT1080NT lethal inconclusive, KB-3-1 tox 2.3µM, HT1080 IDH1KD tx 16µM
CC(NC(=O)c1cccc(S(=O)(=O)N2CCCCCC2)c1)c1ccccc1 (stereo unspecified)	none
CC(C)CC(=O)c1c[nH]c(C(=O)NCCCn2ccnc2)c1	none
COc1cccc(C(=O)NN/C(C)=C/C(=O)C(F)(F)C(F)(F)C(F)(F)F)c1	SW480 rerep inconclusive, HT1080NT lethal inconclusive, KB-3-1 tox inconclusive, HT1080 IDH1KD tx 15µM, MCF10A rerep inconclusive
CCOc1cnn(-c2ccccc2)c(=O)c1Cl	HT1080NT lethal inconclusive, HT1080 IDH1KD tx 16µM, MCF10A rerep 26µM

From PubChem
